Bioassay records: PubChem BioAssay, National Center for Advancing Translational Sciences (NCATS)
A selection: hits, their analogues and other compounds. The true share with any hit is near 4.6%.
TRHR enhancer-1: allosterically enhances the human TRH receptor | P34981 | AID 493056 | 0.66% of 360,000 active | TRHR cells, fluo-8 calcium fluorescence, EC20 TRH enhancement | enhancement, % at 2 µM; in the data active = enhancement above about 30%; also: 0% is about no effect
Target sequence (P34981 whole entry, looked up): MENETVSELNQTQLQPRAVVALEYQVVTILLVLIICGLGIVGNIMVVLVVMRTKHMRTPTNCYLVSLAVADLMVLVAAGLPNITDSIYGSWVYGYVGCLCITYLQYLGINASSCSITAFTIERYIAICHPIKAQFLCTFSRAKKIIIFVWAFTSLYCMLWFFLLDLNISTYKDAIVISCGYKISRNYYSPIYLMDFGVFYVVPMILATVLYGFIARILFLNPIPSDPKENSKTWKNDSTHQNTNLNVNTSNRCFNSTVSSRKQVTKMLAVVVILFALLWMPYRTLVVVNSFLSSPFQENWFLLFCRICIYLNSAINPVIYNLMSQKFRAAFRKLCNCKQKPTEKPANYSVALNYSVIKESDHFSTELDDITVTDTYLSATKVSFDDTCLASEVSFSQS
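Enhancer read-out: after compound pinning and an initial kinetic agonist-mode read, an EC20 of TRH (10 nM final) was injected and fluo-8 calcium signal (Ex 480/Em 530) followed at 1 s/cycle for 100 cycles in TRHR-expressing cells.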
TRHR agonist-1: agonists of human TRH receptor; TRHR cells, calcium flux fluo-8, FDSS agonist mode; AID 493084; activation, % at 2 µM; 0.18% of 360,000 active; P34981; in the data active = activation above about 30%; also: 0% is about no effect
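Steps: seed TRHR cells overnight; add fluo-8 no-wash Ca dye, RT 30 min–1.5 h; record 10 s baseline; pin-transfer compounds; monitor fluorescence 1 cycle/s for the agonist window. Calcium increases flag candidate agonists.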
D1 potentiator: potentiators of human D1 dopamine receptor. P21728. HEK293 TREx D1 cells, calcium flux, dopamine EC20 potentiation. potentiation, % at 10 µM. 0.036% of 360,000 active. AID 504651; in the data active = potentiation above about 30%; also: 0% is about no effect
D1 antag: antagonists of human D1 dopamine receptor; HEK293 TREx D1 cells, calcium flux, dopamine EC80; hits give low values; activity change, negative = inhibition, % at 10 µM; 3.2% of 360,000 active; AID 504652; in the data active = activity change below about -30%; also: % is scaled to controls: 0 for no effect and ±100 for the full control effect
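HEK293 T-REx cells expressing inducible, force-coupled D1 receptor; no-wash Ca dye, 30–90 min RT. Cmpd → 180 s read at 1 Hz → EC80 DA → 180 s read.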
D1 agonist: agonists of human D1 dopamine receptor; activation, % at 2 µM; HEK293 T-REx D1 cells, calcium flux, agonist mode; 1% of 360,000 active; AID 504660; in the data active = activation above about 30%; also: 0% is about no effect
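Agonism was scored from calcium flux recorded over 180 s (1 read/s) after pintool compound addition, following a 10-cycle baseline. Cells were inducible force-coupled HEK293 TREx D1, plated overnight at 30 C and loaded with no-wash calcium dye.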
TRHR enhancer-2: human TRH receptor allosteric enhancement confirmation; shares compounds with TRHR enhancer-1; TRH receptor cell assay, enhancer confirmation qHTS; activity change, negative = inhibition, % at 46.1 µM; 970 tested, under 10 active;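 also: compound effect scored on response to added TRH at EC20 of 10 nM; 0% is about no effect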
TRHR agonist-2: human TRH receptor agonism confirmation. shares compounds with TRHR enhancer-1. TRHR-expressing cells, agonist activation read-out. Potency, µM (titrated, usually from 46.1 µM), without a hit: at the highest dose activation, actives largely listed as activators. 8% of 970 active; also: potency is read from the fitted curve at half-maximal effect; 0% is about no effect; nearly all actives have a fitted effect of over 75% in size
Numbers without * were called inactive; ? = inconclusive; / = not tested or not shown. Unless noted, calls follow the shape of the dose curve; as a rule, active = well fitted curve in the direction sought with a large enough effect; inconclusive = small, poorly fitted or top-dose-only effect, or another doubt; inactive = no such curve, though single readings can be large; an effect the other way counts as inactive or inconclusive.

SMILES	TRHR enhancer-1	TRHR agonist-1	D1 potentiator	D1 antag	D1 agonist	TRHR enhancer-2	TRHR agonist-2
O=Cc1ccc(OCc2ccc3c(c2)OCO3)cc1	-1.1	25.9	8.0	-14.9	3.9	-5.3	2.1%
Cc1ccc(C(=O)N/C(=C/c2cccs2)C(=O)N2CCCCCC2)cc1	6.4	-0.2	-11.1	-7.3	0.4	/	/
N#Cc1ccccc1NC(=S)NC(=O)C1CCC1	-0.5	-0.4	-0.3	-3.4	1.8	/	/
Cc1ccc2cc(COC(=O)C3CCCO3)c(=O)[nH]c2c1 (configuration not stated)	45.0*	0.7	-1.9	-6.7	1.9	-7.3	1.2%
Cc1nn(-c2ccccc2)c(N2CCCC2)c1/C=N/NC(=O)c1ccccc1O	82.5*	0.3	-3.0	-5.7	3.4	-8.5	?
O=C(NC(=S)Nc1ccccc1Br)C1CCC1	62.5*	0.0	-3.9	-19.2	6.7	-7.5	3.0%
N#Cc1ccc(CSCC(=O)O)cc1	14.0	0.8	-6.7	4.2	0.6	/	/
COc1ccc(C(=O)c2sc3nc(-c4ccccc4)ccc3c2N)cc1OC	2.1	44.2*	-5.2	1.1	57.4*	-3.0	?
c1coc(-c2ccnc3ncnn23)c1	49.1*	-0.6	-3.5	1.5	5.1	-5.5	-0.7%
COc1ccc(C(=O)NCCc2nnc3ccc(SCC(=O)NCc4ccccc4)nn23)cc1	63.6*	-0.5	-8.3	4.4	0.7	-6.4	-0.7%
CCN(CC)S(=O)(=O)c1ccc2c(c1)N(CC(=O)NCCc1ccccc1)C(=O)CO2	-3.7	0.2	-0.5	0.9	1.9	/	/
COc1ccccc1NC1=C(Cl)C(=O)N(C2CCCCC2)C1=O	45.8*	0.0	-2.1	-88.2*	1.2	9.7	4.1%
COc1ccc(CSc2nc3ccncc3n2Cc2nc(-c3ccc(OC)c(OC)c3)oc2C)cc1	-1.9	0.2	-0.7	9.6	1.9	/	/
CN(CCCn1c(=S)[nH]c2ncccc2c1=O)Cc1ccccc1	46.5*	-0.6	-4.3	-11.6	3.1	2.8	-0.5%
COC(=O)C(NC(=O)CC(C)C)(Nc1nc2c(s1)CCCC2)C(F)(F)F (configuration not stated)	11.3	-2.1	-2.0	-11.4	1.1	/	/
CC(=O)N1CC(C)Oc2ccc(S(=O)(=O)NC(CC(=O)O)c3ccccc3)cc21 (configuration not stated)	43.6*	0.5	-11.5	-21.9	4.2	-6.3	-0.6%
O=C(Cn1cncn1)c1ccccc1Br	43.7*	0.3	0.3	1.5	0.6	-1.1	1.4%
C=CCN(CC=C)Cc1c(C)[nH]c2c(C)c(C)ccc2c1=O	44.5*	-1.2	-6.3	1.7	1.9	-3.7	-0.7%
Cc1ccccc1-c1nc(CN2CCC(C(=O)NCc3cccnc3)CC2)c(C)o1	3.6	-0.8	-3.5	-3.8	-4.0	/	/
Cc1ccc(NC(=O)C2CCN(C(=O)c3ccco3)CC2)cc1	11.0	0.2	-0.3	-14.8	-0.6	/	/
Cc1ccc(NC(=O)C2C3CCC(O3)C2C(=O)O)c(Br)c1 (configuration not stated)	4.9	-0.2	0.2	9.4	2.1	/	/
O=S(=O)(Nc1cnc2ccccc2c1)N1CCCCCC1	47.9*	1.3	-6.3	12.9	4.3	2.0	4.1%
O=C(c1cc(-c2ccc(Cl)cc2)on1)N1CCc2ccccc2C1	-1.4	0.5	-4.8	-1.4	1.7	/	/
Cc1ccc(N2C(=O)N(CC(=O)C(C)(C)C)c3ccccc3S2(=O)=O)cc1C	-1.3	0.5	-4.1	0.2	4.2	/	/
CCCCc1nc2cc(C(=O)N3CCNC(=O)C3CC(=O)OC)ccc2o1 (configuration not stated)	89.1*	0.0	-2.0	16.7	0.2	0.1	-0.7%
SMILES	TRHR enhancer-1	TRHR agonist-1	D1 potentiator	D1 antag	D1 agonist	TRHR enhancer-2	TRHR agonist-2
CCOC(=O)c1cc(CC)sc1NC(=O)COC(=O)c1ccccn1	3.1	35.7*	5.0	12.3	4.2	6.3	1.4%
CCc1ccc(C(=O)NCC2COc3ccccc3O2)o1 (configuration not stated)	60.4*	0.1	0.9	1.2	4.7	-8.2	1.1%
NC(=O)c1c(NC(=O)CN2CCOCC2)sc2c1CCC2	66.4*	0.3	-5.0	8.7	1.8	-16.3	2.3%
Cc1cccc(C)c1NC(=S)N1CCC(c2ccccc2)C1 (configuration not stated)	48.6*	0.5	-0.6	7.1	1.1	-15.1	0.5%
CC(C)(C)c1ccccc1Nc1nc(C#N)nc(NC2CCCC2)n1	-0.4	-1.5	8.7	5.0	3.3	/	/
Cc1[nH]c2ccccc2c1/C=N/Nc1nc(Nc2ccccc2)nc(N2CCOCC2)n1	55.0*	-0.2	-1.6	-5.0	0.0	-1.4	-0.7%
COc1ccc(-c2cc(C(F)(F)F)nc(SCC(=O)NCc3ccc(Cl)cc3)n2)cc1	59.7*	2.1	-2.0	7.4	2.7	-4.4	3.2%
COc1nnc(-c2ccc(N3CCOCC3)c(NC(=O)c3ccccc3)c2)c2ccccc12	-7.9	-0.5	5.2	-0.5	4.0	/	/
CCOC(=O)C1CCCN(c2ncnc3c2nnn3C)C1 (configuration not stated)	-1.0	0.4	1.6	/	2.5	/	/
CCN(CC)C(=O)C1CCN(c2ncnc3c2cnn3-c2ccc(C)cc2C)CC1	44.5*	-0.6	-4.0	-8.7	0.7	-6.8	1.8%
O=C1/C(=C/c2ccc(O)cc2)SC(=S)N1CC1CCCO1 (configuration not stated)	16.4	38.8*	-0.2	-2.6	48.8*	-5.7	?
CCC1=Nc2cc(C(=O)NCc3ccc(C)cc3)ccc2Sc2ccc(C)cc21	-0.8	0.4	-5.1	16.8	2.8	/	/
CC1=C(C(=O)Nc2ccc(Cl)cc2)C(CC(C)C)n2nc(SCc3ccccc3C)nc2N1 (configuration not stated)	0.6	1.4	-1.6	-3.4	1.9	/	/
CCOC(=O)C1(CC2CC2)CCN(S(=O)(=O)C[C@]23CC[C@H](CC2=O)C3(C)C)CC1	1.1	33.7*	-3.9	1.5	5.8	4.6	?
Cn1c(=O)[nH]c(=O)c2c1nc(NCc1ccccc1)n2Cc1ccc(F)cc1	48.3*	-0.8	-7.0	-9.8	1.2	5.3	0.9%
CC(C)(C)C1CCc2c(sc(NC(=O)c3ccccc3F)c2C(=O)NCc2ccco2)C1 (configuration not stated)	-7.3	-0.9	1.4	0.6	-0.2	/	/
